Records with an inconclusive call do not appear. Entries that show only a call come without a potency. The source made the active and inactive calls. The call rests on the fitted dose curve; in most records, active means well fitted cell-killing curve with a large enough effect; inconclusive means small, poorly fitted or top-dose-only effect; inactive means flat fitted curve, though single readings scatter.
Potency means the concentration at half of the fitted maximal effect.

The assay is described as follows: Vero-766 cells viability qHTS against the NCATS CANVASS Library: Counterscreen for Zika virus inhibition assay (AID 1347394). Further: nearly all actives have a fitted effect of over 60% in size. As to conditions: Vero 766 viability, CellTiter-Glo luminescence, 72 h; series mostly up to 46.1 µM. The text has this:
Natural products and their derivatives continue to be wellsprings of nascent therapeutic potential. However, many laboratories have limited resources for biological evaluation, leaving their previously isolated or synthesized compounds largely or completely untested. To address this issue, the Canvass library of natural products was assembled (https://tripod.nih.gov/canvass), in collaboration with academic and industry researchers, for quantitative high-throughput screening (qHTS) across a diverse set of cell-based and biochemical assays. The pure (>85% purity by liquid chromatography/mass spectrometry [LC/MS]) Canvass library of 346 natural products were submitted by 45 academic laboratories and companies around the world. We collected pure natural products to circumvent deconvolution and structure elucidation due to time and resource limitations. The library was formatted into 1536-well plates and evaluated in 50 qHTS (in an 11-pnt concentration series) bioassays with broad scope of disease-relevant mechanisms. The resulting data set from 50 different assays was then systematically analyzed to identify overall trends and specific natural products with interesting biological activities. Reported herein are the results of each individual qHTS and their corresponding assay protocol. The vero cell viability assay was performed in the absence of Zika virus utilizing Cell Titer Glo to eliminate toxic compounds. A decrease in the luminescence signal is caused by cytotoxic compounds. National Center for Advancing Translational Sciences (NCATS), Rockville, MD National Institute of Health (NIH), Bethesda, Maryland
Zika-counterscreen assay protocol: 1. In a white-solid bottom, 1536-well tissue culture plate (Corning 7494), 3 uL of Vero 766 cells derived (African Green Monkey) were dispensed into columns 1, 2, and 5 - 48 using a Multidrop Combi (Thermo Fisher Scientific) at a final concentration of 1000 cells / well. Media only was dispensed in columns 3 and 4 to be used as a control (100% inhibition). 2. The assay plates were incubated overnight at 37C, 5% CO2, 95% humidity to acclimate and attach. 3. […] of compounds (in DMSO; columns 5-48) were pin transferred into the assay plates using the Kalypsis pin tool (Wako USA) equipped with a 1536-well pin heads. This yields a final concentration range of 0.001 - 77 uM. The assay plates were sealed with breathable film. 4. The assay plates were incubated for 72 hours at 37C, 5% CO2, 95% humidity. 5. After incubation, the seals were removed by Xpeel Automated Plate Seal Remover (Brooks Life Sciences) and 2.5 uL of CellTiter Glo reagent (Promega) was dispensed into the wells (columns 1 - 48, rows 1 - 32). 6. Luminescence signal was obtained via the ViewLux plate reader (Perkin Elmer) using the clear emission filter and 1x binning, 2 seconds exposure settings.
In the case of `COc1ccc(C23Oc4cc(OC)cc(OC)c4[C@](O)([C@H](c4ccccc4)C2C(=O)NCCCCNC(=O)c2ccccc2)[C@@H]3O)cc1` (some centres undefined), the Potency entry was “inactive”.

On to `CCN1C[C@]2(C)CC[C@H](O)[C@]34C1C(C[C@H]23)[C@@]12CC[C@H](CC14)[C@](O)(COC(=O)c1ccc(OC)c(OC)c1)[C@H]2O` (some centres undefined), for which the Potency result is “inactive”.

In the case of `O=C(c1ccccc1O)c1[nH]c(Cl)c(Cl)c1-n1c(C(=O)c2ccccc2O)cc(Cl)c1Cl`, the Potency is 1.32 µM (active).

For the compound `NCCc1ccccc1`, the Potency result was “inactive”.

For `C[C@@H]1CC[C@@H](c2ccoc2)N2C[C@@]3(CC[C@@H]12)CS[C@@]1(CC[C@H]2[C@H](C)CC[C@@H](c4ccoc4)N2[C@@H]1O)C3`, the Potency was 7.41 µM (active).

With `COc1ccc2c3c([nH]c2c1)C(C)=NCC3`, the Potency result is “inactive”.

As to `COC(=O)C1=C2Nc3ccccc3[C@@]23CCN2CC(C(C)=O)C1C[C@H]23` (some centres undefined), the Potency result was “inactive”.

As to `CCC(=O)CCCCC[C@@H]1NC(=O)[C@H]2CCCCN2C(=O)[C@H]([C@@H](C)CC)NC(=O)[C@H](Cc2cn(OC)c3ccccc23)NC1=O`, the Potency was 1.86 µM (active).

Take `CNCCc1c[nH]c2ccccc12`: the Potency result was “inactive”.

With `CC1=CC(=O)C2=C(C)C[C@H](O)[C@@H]3[C@H](OC(=O)[C@@H]3C)[C@@H]12`, the Potency entry is “inactive”.

Take `CCCC[C@@H]1CC[C@H]2CCCC(CCC)N12` (some centres undefined): the Potency result was “inactive”.

On to `CNCCc1ccccc1`, for which the Potency entry was “inactive”.

With `CCC[C@H]1CC[C@H]2[C@H](C)CCC[C@H]2N1`, the Potency result was “inactive”.

Take `CCCCC[C@@H]1OC(=O)[C@@H](C)N(C)C(=O)[C@H](CCCCC)OC(=O)C(C)N(C)C(=O)[C@H](CCCCC)OC(=O)[C@@H](C)N(C)C(=O)[C@H](CCCCC)OC(=O)C(C)N(C)C1=O` (some centres undefined): the Potency is 20.9 µM (active).

In the case of `C[C@]12CC(O)C3[C@@H](CCC4C[C@@H](O)CC[C@@]43CO)[C@@]1(O)CCC2C1=CC(=O)OC1` (some centres undefined), the Potency entry was “inactive”.

As for `CC(=O)N[C@H]1CCN2CCC[C@H]12`, the Potency entry was “inactive”.

For `CN1C(=O)[C@]23CC4C(C)(C)[C@@]5(C[C@@]41CN2CC[C@@]3(C)O)C(=O)Nc1c5ccc2c1OC=CC(C)(C)O2` (some centres undefined), the Potency result was “inactive”.

In the case of `CC1=CC2CC[C@@H]3[C@@H](C)C[C@H](C)[C@@H](C1)N23` (some centres undefined), the Potency result is “inactive”.

Regarding `CO[C@@H](/C=C/CC/C=C/C(=O)O)[C@@H](O)[C@H](C)[C@@H](O)/C(C)=C/[C@H](C)C(=O)CCCC1CC(=O)NC(=O)C1`, the Potency entry is “inactive”.

For `CO[C@H](c1ccccc1)[C@H]1NC(=O)C(C)NC(=O)C(C[C@@H](C)CO)N(C)C(=O)[C@@H](C(O)c2cn(C(C)(C)C3CO3)c3ccccc23)NC(=O)C(C(C)C=C(C)C)NC(=O)C(CC(C)C)N(C)C(=O)C(C(C)C)NC1=O` (some centres undefined), the Potency result is “inactive”.

With `CN(C)Cc1c[nH]c2ccccc12`, the Potency result is “inactive”.

For the compound `CNCCc1ccc(O)cc1`, the Potency entry is “inactive”.

Turning to `CCN1C[C@]2(C)CC[C@@H](O)[C@]34C1[C@H](C[C@H]23)C12CCC(CC14)[C@](O)(CO)[C@H]2O` (some centres undefined), the Potency result is “inactive”.

On to `CC[C@@H]1CN2CC[C@@]3(O)C(=Nc4cccc(OC)c43)[C@@H]2C[C@@H]1/C(=C\OC)C(=O)OC`, for which the Potency result is “inactive”.

With `C=C1[C@@H](C)[C@H]2[C@H](Cc3ccccc3)NC(=O)[C@]23OC(=O)/C=C/[C@H](O)CCC[C@@H](C)C/C=C/[C@H]3[C@@H]1O`, the Potency was 13.2 µM (active).

As to `CO[C@@H](/C=C/CC/C=C/C(=O)O)[C@@H](O)[C@H](C)/C=C(\C)[C@@H](O)[C@H](C)C(=O)CCCC1CC(=O)NC(=O)C1`, the Potency result is “inactive”.

For `C/C=C1/CN2CC[C@]34C(=Nc5ccccc53)[C@@H]2C[C@@H]1[C@H]4C(=O)OC`, the Potency entry is “inactive”.

Consider `c1ccc2c3c([nH]c2c1)CNCC3`, for which the Potency result was “inactive”.

In the case of `CC[N@@+]1([O-])C[C@]2(C)CC[C@@H](O)[C@@]34C5C[C@H]6CC[C@@]5(C(C[C@H]23)C41)[C@H](O)[C@@]6(O)CO` (some centres undefined), the Potency entry is “inactive”.

Values taken from PubChem BioAssay (NCATS).
